# From PubChem BioAssay
# Several values for one entry are separate records, joined by “and”; a condition that tells them apart may be missing. Equal entries are not always repeated. Activity calls are given as the source filed them. Rule as the data show it, unless noted: active = inhibition above about 80%; inactive = the rest.
# Assays:
# [1] = HTB85 osteosarcoma cell growth inhibition, synergistic combos for chromothripsis tumors, BGB or cisplatin IC20 combos (AID 1671453); conditions: HTB85 osteosarcoma cells, drug combinations, stronger effect = higher value;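 also: cells exposed for 96 hours before readout; 0% = vehicle DMSO and 100% = high DMSO killing control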
# [2] = CRL2098 osteosarcoma cell growth inhibition, synergistic combos for chromothripsis tumors, BGB or cisplatin IC20 combos (AID 1671454); conditions: CRL2098 osteosarcoma cells, drug combinations, stronger effect = higher value;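 also: cells exposed for 96 h before readout; 0% = vehicle DMSO and 100% = killing by high DMSO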
# [3] = HD-MB03 medulloblastoma cell growth inhibition, synergistic combos for chromothripsis tumors, BGB or cisplatin IC20 combos (AID 1671455; in the data active = inhibition above about 83%;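 also: 0% = vehicle DMSO and 100% = high DMSO as cytotoxic control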); conditions: HD-MB03 medulloblastoma cells, stronger effect = higher value
# [4] = UWB1.289 ovarian carcinoma cell growth inhibition, synergistic combos for chromothripsis tumors, BGB or cisplatin combos (AID 1671456); conditions: UWB1.289 ovarian carcinoma cells, stronger effect = higher value;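 also: cells exposed to compound for four days; 0% = vehicle DMSO and 100% = killing by high DMSO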
# [5] = LFS_MB_2R medulloblastoma cell growth inhibition, synergistic combos for chromothripsis tumors, cisplatin combos (AID 1671457); conditions: LFS_MB_2R medulloblastoma cells, stronger effect = higher value;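 also: cells exposed to compound for four days before readout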
# [6] = MDA-MB-436 breast carcinoma cell growth inhibition, synergistic combos for chromothripsis tumors, BGB or cisplatin combos (AID 1671458; call rule not given here;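 also: cells exposed for 96 hours; 0% = vehicle DMSO and 100% = killing by high DMSO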); conditions: MDA-MB-436 breast carcinoma growth inhibition, drug combinations, stronger effect = higher value
# [7] = UWB1.289_BRCA1 ovarian cancer growth, cell-based, BGB or cisplatin combinations (AID 1671459); conditions: UWB1.289 BRCA1 ovarian carcinoma, drug combinations, stronger effect = higher value
# [8] = human astrocyte viability loss, single and combined drugs, cytotoxicity control for chromothriptic childhood tumor combination screen, cell-based, BGB or cisplatin IC20 combos (AID 1671460); conditions: Human astrocytes, drug combinations, stronger effect = higher value;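 also: cells exposed to compounds for 96 hours before viability readout; 0% = vehicle and 100% = killing control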
# [9] = growth inhibition of BT084 medulloblastoma cells, cell-based, ICGC_MB145, cisplatin and BGB IC40 combos (AID 1671461); conditions: drug combinations, stronger effect = higher value;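 also: cells exposed to drugs for 96 hours; 0% = vehicle DMSO and 100% = high DMSO full killing control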
# [10] = growth inhibition of RCMB18 medulloblastoma cells, cell-based, cisplatin and BGB IC40 combos (AID 1671462); conditions: stronger effect = higher value;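 also: cells exposed to compound for four days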
# [11] = growth inhibition of CRL1545 osteosarcoma cells, cell-based, cisplatin and BGB IC20 combos (AID 1671464); conditions: stronger effect = higher value;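 also: cells exposed to compound for 96 hours before readout; 0% = vehicle DMSO and 100% = high DMSO killing control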
# [12] = measured here: combination with cisplatin, at 0.5 µM
smiles,measurement,setting,value
O=c1[nH]cnc2c1ncn2C1OC(CO)C(O)C1O (centres undefined),inhibition,[1]; at 0.5 µM,-33.2% (inactive) and -8.83% (inactive)
same,inhibition,"[1]; measured here: with BGB IC20, at 0.5 µM",-29.3% and -11.2%
same,inhibition,"[1]; measured here: with BGB IC20, at 5 µM",-15.9% and -25.5%
same,inhibition,"[1]; measured here: with cisplatin IC20, at 0.5 µM",-32% and -10.1%
same,inhibition,"[1]; measured here: with cisplatin IC20, at 5 µM",-20.2% and -47.1%
same,inhibition,"[1]; single agent, at 5 µM",-29.3% and -10.1%
same,inhibition,[2]; at 0.5 µM,-90% (inactive) and -56.6% (inactive)
same,inhibition,"[2]; measured here: combination with BGB at IC20, at 0.5 µM",-87.4% and -18.5%
same,inhibition,"[2]; measured here: combination with cisplatin at IC20, at 0.5 µM",-101% and -96.8%
same,inhibition,[3]; at 0.5 µM,-22.6% (inactive) and -12.7% (inactive)
same,inhibition,"[3]; measured here: combo with BGB at IC20, at 0.5 µM",-22.7% and -11.5%
same,inhibition,"[3]; measured here: combo with cisplatin at IC20, at 0.5 µM",-27.8% and -18.3%
same,inhibition,[4]; at 0.5 µM,-11.2% (inactive) and -3.6% (inactive)
same,inhibition,"[4]; measured here: inhibition with BGB combination, at 0.05 µM",-39.3% and 0.127%
same,inhibition,"[4]; measured here: inhibition with cisplatin combination, at 0.05 µM",-26% and -16.8%
same,inhibition,[5]; at 0.5 µM,-25.5% (inactive) and -18.4% (inactive)
same,inhibition,[5]; [12],-31.3% and -25.6%
same,inhibition,"[5]; measured here: combination with cisplatin, at 5 µM",-22.2% and -17.4%
same,inhibition,[6]; at 0.5 µM,-21.2% (inactive) and -4.5% (inactive)
same,inhibition,"[6]; measured here: BGB combination, at 0.5 µM",-24.8% and -4.38%
same,inhibition,"[6]; measured here: BGB combination, at 5 µM",-28.5% and -13.8%
same,inhibition,"[6]; measured here: cisplatin combination, at 0.5 µM",-29.8% and -11.4%
same,inhibition,"[6]; measured here: cisplatin combination, at 5 µM",-15.5% and -7.72%
same,inhibition,"[7]; BGB combination, concentration series, at 5 µM",-23.4% and 11.7%
same,inhibition,[7]; at 0.5 µM,-19.3% (inactive) and -1.78% (inactive)
same,inhibition,"[7]; cisplatin combination, concentration series, at 5 µM",-16.4% and -23.2%
same,inhibition,[8]; at 0.5 µM,3.07% (inactive) and 14% (inactive)
same,inhibition,"[8]; measured here: combo with BGB IC20, at 0.5 µM",13.9% and 6.47%
same,inhibition,"[8]; measured here: combo with cisplatin IC20, at 0.5 µM",-4.13% and 24.5%
same,inhibition,[9]; at 0.5 µM,-1.88% (inactive) and -23.7% (inactive)
same,inhibition,"[9]; cisplatin combination, at 0.5 µM",-2.01% and -52.6%
same,inhibition,"[9]; cisplatin combination, at 5 µM",-202% and -23.5%
same,inhibition,"[9]; measured here: BGB IC40 combination 0.05 uM, at 0.05 µM",-22.8% and -31.6%
same,inhibition,"[9]; single agent, at 5 µM",-16.1% and -9.19%
same,inhibition,[10]; at 0.5 µM,-14.6% (inactive) and -17.6% (inactive)
same,inhibition,"[10]; cisplatin combo, at 5 µM",-27.4% and -4.56%
same,inhibition,"[10]; measured here: BGB IC40 combination, at 0.05 µM",-8.27% and -1.88%
same,inhibition,[10]; [12],-12.7% and -17.5%
same,inhibition,"[10]; single agent, at 5 µM",-19.5% and -20.5%
same,inhibition,[11]; at 0.5 µM,-5.83% (inactive) and -5.48% (inactive)
same,inhibition,"[11]; measured here: with BGB IC20 combination, at 0.5 µM",-50.4% and -16.7%
same,inhibition,"[11]; measured here: with cisplatin IC20 combination, at 0.5 µM",15.1% and -1.52%
same,inhibition,"[11]; single agent, at 0.05 µM",-48.7% and 14.4%
same,inhibition,"[11]; single agent, at 5 µM",-40.4%
